Shown are actives, neighbours in structure and some others; about 1.3% of the full set was active somewhere.
IL2 activator: activates IL-2 in a cell-based reporter assay. IL-2 activation reporter assay, cell-based qHTS; stimulated with anti-CD3/CD4/CD28 beads; in transgenic mouse T cells. activation, % (series mostly up to about 46 µM). actives 0.065% (n = 360,000). AID 652025; in the data active = activation above about 50%; inconclusive = mostly about 30% to 49%; note: 0% is about no effect
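EGFP and DsRed fluorescence is measured by plate cytometry in unstimulated transgenic mouse T cells exposed to compound for 60 minutes, then stimulated 18 hours at 37 degrees C with anti-CD3/anti-CD4 beads plus anti-CD28.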
PKM2 act: activators of human pyruvate kinase M2 | Potency, µM (highest dose often 57.5 µM), for the others: top-dose activation, most hits filed as activators | P14618 | actives 0.34% (n = 260,000) | AID 1631 | purified PKM2, Kinase-Glo ATP luminescence, activation; response scale: 0% is enzyme alone, no compound; note: potency is the fitted concentration of half-maximal effect; % is set by controls: 0 for no effect and ±100 for the full control effect; nearly all actives have a fitted effect of over 55% in size
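Purified hPK-M2 (>95% pure) converted ADP (0.1 mM final) to ATP with 0.5 mM PEP in 50 mM imidazole pH7.2, KCl, MgCl2, Tween 20, BSA; 1 h at room temperature. ATP detected by Kinase-Glo luminescence.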
BRCA1 expr up: increases BRCA1 expression. MCF7-BRCA1-FFLuc reporter, luminescence, 48 h; response scale: scaled: vehicle 0%, 10 µM genistein 100%. Potency, µM (doses to about 46.1 µM), without a hit: at the highest dose activation, most hits filed as activators. actives 1.1% (n = 380,000); note: potency is the fitted concentration of half-maximal effect; nearly all actives have a fitted effect of over 80% in size
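Quantitative HTS in MCF7 cells stably reporting BRCA1 expression via firefly luciferase. Compound treatment lasts 48 h at 37 °C in phenol-red free MEM. Activation is expressed relative to genistein at 10 microM and DMSO.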
TRPML1 agonist: agonists of human TRPML1 channel. Q9GZU1. TRPML1-expressing cells, Ca2+ dye fluorescence, FDSS. activation, % (test concentration not listed). actives 0.12% (n = 410,000). AID 624414; in the data active = activation above about 50%; inconclusive = mostly about 30% to 49%; note: 0% is about no effect
Target sequence (Q9GZU1 whole entry, looked up): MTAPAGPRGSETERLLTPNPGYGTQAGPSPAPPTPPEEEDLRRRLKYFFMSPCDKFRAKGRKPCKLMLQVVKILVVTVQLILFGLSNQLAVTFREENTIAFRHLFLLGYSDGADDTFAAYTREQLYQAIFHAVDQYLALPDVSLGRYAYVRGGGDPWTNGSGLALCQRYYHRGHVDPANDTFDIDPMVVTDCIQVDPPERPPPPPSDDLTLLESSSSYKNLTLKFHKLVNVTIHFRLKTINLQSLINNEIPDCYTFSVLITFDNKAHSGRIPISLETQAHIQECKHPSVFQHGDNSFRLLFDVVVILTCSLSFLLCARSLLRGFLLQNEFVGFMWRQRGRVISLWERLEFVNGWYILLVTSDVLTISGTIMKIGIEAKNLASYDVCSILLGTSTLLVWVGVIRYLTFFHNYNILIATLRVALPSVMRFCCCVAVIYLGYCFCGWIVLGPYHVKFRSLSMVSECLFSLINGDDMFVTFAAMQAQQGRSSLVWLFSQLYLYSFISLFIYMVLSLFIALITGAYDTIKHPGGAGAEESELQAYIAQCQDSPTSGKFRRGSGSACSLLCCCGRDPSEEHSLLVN
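Tet-induced TRPML1-DL cells, 1,500 per well, cultured overnight, were loaded with a no-wash Ca2+ dye for 45–90 min. Calcium fluorescence was recorded on the FDSS for 110 s after compound addition, before the EC80 agonist (4 uM 54-4) was added.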
TRPML1 inh: blocks the human TRPML1 channel. activity change, negative = inhibition, % (test concentration not listed). Q9GZU1. TRPML1-inducible cells, Ca2+ dye fluorescence, FDSS; stronger effect = lower value; inhibition of EC80 agonist-evoked calcium signal. actives 0.02% (n = 390,000); in the data active = activity change below about -50%; inconclusive = between about -30% and that limit;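 note: stimulus is agonist 54-4 at its EC80 concentration; % is set by controls: 0 for no effect and ±100 for the full control effect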
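Tet-induced TRPML1-DL cells loaded with Ca8 no-wash calcium dye were read kinetically on FDSS. Compound addition was followed by EC80 agonist 54-4 (4 uM final); inhibition was read over 110 s.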
PTAP TSG101 blk: blocks PTAP/TSG101 interaction to inhibit HIV-1 budding | Q99816 | Fluorescence polarization, FITC-PTAP peptide / Tsg101 binding | Potency, µM (series often up to 115 µM), for inactives: at the top dose activity change, negative = inhibition, most hits filed as inhibitors | 340,000 tested, under 10 active; active = well fitted inhibition curve with a large enough effect in the main read-out, with a control signal flat, not every such curve was filed as active; inconclusive = small, poorly fitted or top-dose-only effect, or effect the other way, or a change in a side signal; inactive = no such curve, though single readings can be large or run the other way; note: potency is the fitted concentration of half-maximal effect; % of control where 0% means no effect
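Fluorescence anisotropy tracks displacement of a FITC-tagged PTAP peptide (50 nM) from the Tsg101 binding domain (10 uM), following a 20 min room-temperature incubation at pH 7.5.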
Starred values were filed as active, the others as inactive; ? = inconclusive; · = no result given; [ ] = another dose, or the depositor's remark. Unless noted, calls come from the whole dose curve; as a rule, active = well fitted activation curve with a large enough effect; inconclusive = small, poorly fitted or top-dose-only effect; inactive = no such curve, though single readings can be large or run the other way.

SMILES | IL2 activator | PKM2 act | BRCA1 expr up | TRPML1 agonist | TRPML1 inh | PTAP TSG101 blk
N#CC(C#N)=C1C=C2C=C(N3CCCCCC3)CCC2CC1 (stereo not given) | 2 | -1% | -16% | 100* | -16 | ?
O=C(c1ccc2nc(Cc3ccccc3F)oc2c1)N1CCCC1 | -2 | ? | 5.6µM* | 0 | -25 | -1%
c1ccc(-c2nnc(-c3ccccc3)o2)cc1 | 0 | -26% | 79% | 3 | 23 | 2%
Oc1ccc(Nc2ncnc3ccccc23)cc1 | 0 | -7% | 17% | 1 | 0 | -9%
C/C(=N\OCC(=O)Nc1ccccc1C(=O)O)c1cccs1 | 0 | -11% | 11µM* | 0 | 4 | -1%
O=C(CSc1nnnn1Cc1ccccc1)c1ccccc1 | -2 | 22% | 13µM* | -1 | 8 | 0%
COc1ccc(C2Nc3ccccc3C(=O)N2Cc2ccco2)cc1OC (stereo not given) | · | · | -12% | 0 | · | ·
COc1ccc(C(=O)c2sc3nc(C)cc(-c4cccs4)c3c2N)cc1OC | 550* | -6% | -68% | 52* | -21 | ?
Cc1ccc(S(=O)(=O)N2CCN(C(=O)CSc3ccc(Cl)cc3)CC2)cc1 | -1 | 14µM* | -24% | 2 | -17 | -4%
Cc1ccccc1-c1csc(N)n1 | 0 | · | 71% | -1 | -8 | -3%
Cc1cc(/C=C/c2c(C)cnc3ccccc23)ccc1N(C)C | · | · | -51% | 0 | · | ·
CC(C)(C)c1nnc(NC(=O)C2CCN(C(=O)c3ccccc3)CC2)s1 | · | · | 41% | 0 | · | ·
CC1CCc2nc(NC(=O)Cc3cccs3)sc2C1 (stereo not given) | 0 | 3% | 5.6µM* | 0 | -11 | -1%
CSC1=NSC2=NC(=O)/C(=C\c3coc4ccccc4c3=O)C(=N)N12 | 3 | 16% | -1% | 76* | -10 | 35µM*
Nc1ccc(O)c2c(=O)cc(-c3ccccc3Cl)oc12 | 0 | -4% | 2.8µM* | 1 | 29 | ·
Cc1nnc(SCc2ccccc2)nc1-c1ccccc1 | -2 | · | 11µM* | 1 | 41 | -10%
CC(=O)Nc1ccc(Sc2ncccc2C(=O)Nc2ccc(OC(F)(F)F)cc2)cn1 | 1 | -4% | -35% | 52* | -7 | 1%
CC(C)(C)n1ncc2c(=O)n(Cc3cc(C(F)(F)F)ccc3Cl)cnc21 | · | · | · | 0 | 30 | ·
COCCNc1c(-c2cc3ccc(C)c(C)c3[nH]c2=O)nc2ccccn12 | -6 | -4% | 2.2µM* | 2 | -13 | 0%
Cc1ccc(SCC2(O)CCN(S(=O)(=O)c3ccc(Cl)cc3)CC2)cc1 | -2 | 0% | -61% | 3 | 30 | -4%
CCCOc1ccc(OCCn2nc(C(=O)O)c3ccccc3c2=O)cc1 | -3 | 32µM* | -10% | 2 | -14 | -2%
CN(C)c1ccc(C#Cc2ccc3cc(CCO)oc(=O)c3c2)cc1 | 0 | · | ? | 0 | 10 | 1%
Cc1ccc(C(=O)NC2CCCCCCC2)cc1S(=O)(=O)N1CCOCC1 | 0 | · | 10µM* | 2 | 31 | 0%
Clc1ncc(C#Cc2ccccc2)c2ncncc12 | · | · | -61% | 4 | · | ·
O=S(=O)(Nc1cc(Br)cc2cccnc12)c1ccccc1 | · | · | -53% | 3 | 1 | ·
Cc1ccc(S(=O)(=O)N2CCCN(S(=O)(=O)c3ccc(C)cc3)CC2)cc1 | -1 | 8.9µM* | -42% | 4 | 8 | -5%
Cc1cccc(-n2c(=O)c3c(c4cc(C)ccc4n3C)n(CC(=O)Nc3ccc(C)c(C)c3)c2=O)c1 | · | · | 0% | 2 | 33 | ·
Nc1nnc(CC(=O)N/N=C/c2ccc(-c3ccc(F)cc3)o2)s1 | 1 | 9% | 9% | 2 | -9 | 0%
COc1ccc(CCNC(=O)c2cc3c(=O)oc4ccc(C)cc4c3s2)cc1OC | · | · | 13% | -1 | -3 | ·
